TSG101-PTAP inh = TSG101-PTAP interaction inhibition, HIV-1 budding; Fluorescence polarization, FITC-PTAP peptide/Tsg101, 20 min; Potency, µM (highest dose often 115 µM), hits mostly inhibitors; Q99816; 44,000 tested, under 10 active
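Compounds pinned into 10 uM Tsg101 binding domain, then 50 nM FITC-PTAP peptide added in pH 7.5 HEPES buffer; FP read after 20 min, room temperature. Total S+P intensity flags fluorescent compounds; active cut-off <25 µM, efficacy <60%.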
GALK inhibitor = GALK (human) enzyme inhibition. P51570. recombinant GALK, Kinase-Glo ATP luminescence, 1 h. Potency, µM (doses to about 57.5 µM), usual class: inhibitors. 44,000 tested, under 10 active
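Luminescent ATP-depletion readout (Kinase-Glo Plus, 10 min) after 1 h RT reaction of 5 nM GALK, 35 uM ATP, 100 uM galactose, pH 8.0 HEPES buffer. Decreased kinase activity scored as inhibition.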
B2AR arrestin ag = agonists recruiting beta-arrestin to human beta2-adrenergic receptor | HTLA Tango cells, beta-arrestin recruitment, luciferase luminescence, 18 h | Potency, µM (doses to about 46.1 µM), actives largely listed as activators | 44,000 tested, under 10 active | AID 1347077
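Ligand-induced beta-arrestin recruitment to recombinant beta2-AR is measured via a tTA-driven luciferase reporter in Tango cells after 18 hr compound exposure at 37 degrees C. Concentrations span up to 46 microM.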
GALC G270D up = galactocerebrosidase G270D activity enhancement, cell-based. 45,000 compounds, 0.1% hits. Potency, µM (series often up to 57.5 µM), usual class: activators. 145M-Twi-hGALC-G270D cells (Twitcher mouse brain line with human GALC G270D), HMU-beta-Gal fluorescence, 48 h. AID 1159614. P54803; further: nearly all actives have a fitted effect of over 65% in size
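Fluorescence readout: HMU-β-gal cleavage by mutant GALC (0.1 mM final, citrate/phosphate pH 5.2 with 1 mg/mL taurocholate), stopped with carbonate/bicarbonate plus Triton X-100. Cells: murine Twitcher 145M-Twi expressing human G270D GALC; qHTS for activators.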
Hits are given with their value; [ ] = another dose, or the depositor's remark. Sampled rows, rich in hits. Any-hit rate of the full collection: about 0.17%. The call rests on the fitted dose curve; in most records, active means well fitted curve in the direction sought with a large enough effect; inconclusive means small, poorly fitted or top-dose-only effect, or another doubt; inactive means no such curve, though single readings can be large; an effect the other way counts as inactive or inconclusive.

Results for C[n+]1c2cc(N)ccc2cc2ccc(N)cc21 (tested in a mixture with another compound) ?
GALC G270D up: inactive

Results for Cc1onc(-c2ccccc2)c1C(=O)Cl ?
GALC G270D up: inactive

How did Nc1ccc(C(=O)N2CC3CC(CN(Cc4ccccc4)C3)C2)cc1 do in these assays?
GALC G270D up: inactive

Results for CCC(=O)Oc1ccc2c(c1)CC[C@@H]1[C@@H]2CC[C@@]2(C)[C@H]1C[C@@H](OC(=O)CC)[C@@H]2OC(=O)CC ?
GALC G270D up: inactive

How did Cc1cccn2c(=O)c3cc(C(=O)NCC(C)C)sc3nc12 do in these assays?
TSG101-PTAP inh: inactive; GALK inhibitor: inactive; B2AR arrestin ag: inactive; GALC G270D up: 4µM

What do the screens show for `CCCn1c(=N)c(C(=O)NCC2CCCO2)cc2c(=O)n3cc(C)ccc3nc21` (stereo not drawn)?
TSG101-PTAP inh: inactive; GALK inhibitor: inactive; B2AR arrestin ag: inactive; GALC G270D up: 13µM

How did Cc1cc(OCCOCC[N+](C)(C)Cc2ccccc2)ccc1C(C)(C)CC(C)(C)C do in these assays?
GALC G270D up: inactive

How did CCC(=O)O[C@]1(C(=O)COC)[C@@H](C)C[C@H]2[C@@H]3CCC4=CC(=O)C=C[C@]4(C)C3(F)[C@@H](O)C[C@@]21C (stereo partly drawn) do in these assays?
GALC G270D up: inactive

What do the screens show for `CCOC(=O)c1c(C)[nH]c(C)c1S(=O)(=O)N1CCN(c2cccc(C(F)(F)F)c2)CC1`?
TSG101-PTAP inh: inactive; GALK inhibitor: inactive; B2AR arrestin ag: inactive; GALC G270D up: 1.1µM

What do the screens show for `O=c1oc2c3c(ccc2c2ccccc12)OCN(Cc1ccc(Cl)cc1)C3`?
TSG101-PTAP inh: inactive; GALK inhibitor: inactive; B2AR arrestin ag: inactive; GALC G270D up: inactive

How did NCCCC(N)CC(=O)NCC1NC(=O)C(CO)NC(=O)C(N)CNC(=O)C(C2CCN=C(N)N2)NC(=O)C(=CNC(N)=O)NC1=O (stereo not drawn) do in these assays?
GALC G270D up: inactive[0.46 µM]

How did O=c1[nH]c2ccccc2c(=O)n1CCCl do in these assays?
GALC G270D up: inactive

What do the screens show for `COC(=O)Cc1c(C)c2ccc3c(c2oc1=O)CN(Cc1ccc(Cl)cc1)CO3`?
TSG101-PTAP inh: inactive; GALK inhibitor: inactive; B2AR arrestin ag: inactive; GALC G270D up: 25µM

Results for O=Cc1ccc(O)c(O)c1O ?
GALC G270D up: inactive

How did CCOCCCn1c(=N)c(C(=O)NCc2ccco2)cc2c(=O)n3ccccc3nc21 do in these assays?
TSG101-PTAP inh: inactive; GALK inhibitor: inactive; B2AR arrestin ag: inactive; GALC G270D up: 22µM

What do the screens show for `COc1ccccc1NC(=O)c1sc2nc3c(cc2c1N)CCCCCC3`?
TSG101-PTAP inh: inactive; GALK inhibitor: inactive; B2AR arrestin ag: inactive; GALC G270D up: 11µM

Results for Cc1ccc(CNC(=O)Cn2cc(C(=O)c3ccc(F)cc3)c(=O)c3ccc(C)nc32)cc1 ?
TSG101-PTAP inh: inactive; GALK inhibitor: inactive; B2AR arrestin ag: inactive; GALC G270D up: inactive

What do the screens show for `Cc1nc(C2CCCCC2)c(-c2ccc(S(N)(=O)=O)c(F)c2)o1`?
GALC G270D up: inactive

What do the screens show for `C/C(=C(/OCCOc1ccc(Cl)cc1)c1ccc(Cl)cc1Cl)n1ccnc1`?
GALC G270D up: inactive

What do the screens show for `CCc1ccc(C(=O)c2cn(CC(=O)Nc3cc(F)ccc3F)c3nc(C)ccc3c2=O)cc1`?
TSG101-PTAP inh: inactive; GALK inhibitor: inactive; B2AR arrestin ag: inactive; GALC G270D up: 4µM

How did CCCCCCOC(=O)NC(=N)c1ccc(NCc2nc3cc(C(=O)N(CCC(=O)OCC)c4ccccn4)ccc3n2C)cc1 do in these assays?
GALC G270D up: inactive

How did CC(=O)N1CCN(c2ccc(O)cc2)CC1 do in these assays?
GALC G270D up: inactive

What do the screens show for `CN(C)[C@@H]1C(=O)C(C(N)=O)=C(O)[C@@]2(O)C(=O)C3=C(O)c4c(O)cccc4C[C@H]3C[C@@H]12`?
GALC G270D up: inactive

Results for CCCN(CCC)C(=O)c1cc2c(=O)n3cccc(C)c3nc2s1 ?
TSG101-PTAP inh: inactive; GALK inhibitor: inactive; B2AR arrestin ag: inactive; GALC G270D up: 20µM

Results for COCCCn1c(=N)c(C(=O)NCc2ccco2)cc2c(=O)n3ccccc3nc21 ?
TSG101-PTAP inh: inactive; GALK inhibitor: inactive; B2AR arrestin ag: inactive; GALC G270D up: inactive

Results for Nc1c(C(=O)Nc2ccccc2F)sc2nc3c(cc12)CCCCCC3 ?
TSG101-PTAP inh: inactive; GALK inhibitor: inactive; B2AR arrestin ag: inactive; GALC G270D up: inactive
